Screen size: about 5,500 compounds; about 2,000 (36%) were called active. Roughly 18% stayed inconclusive and do not appear here. Rule as the data show it: active = normalized growth mostly below about 0.91 (no sharp cut-off); inconclusive = no clear call, values can overlap the other calls; inactive = mostly above about 0.92. The list shows a part of the results.
Experiment: chemical genetic growth profiling, strain panel (AID 1159580);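 also: tested at 20 µM; growth read once vehicle control cultures reached saturation at 30 °C; 1 = growth at the plate median or of vehicle wells; lower values mean less growth of the strain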
Conditions: growth OD

Measured: normalized growth

C#C[C@]1(O)CCC2C3CCC4=Cc5oncc5C[C@]4(C)C3CC[C@@]21C (some centres not stated)
active: S. cerevisiae deletion strains, locus YKL068W, hits give low values 0.922 | S. cerevisiae deletion strains, locus YKL085W, strain MDH1 (second series), hits give low values 0.889 | S. cerevisiae deletion strains, locus YKL085W, strain MDH1, hits give low values 0.889 | S. cerevisiae deletion strains, locus YKR001C, strain vps1, hits give low values 0.831 | S. cerevisiae deletion strains, locus YLR027C, strain aat2, hits give low values 0.911 | S. cerevisiae deletion strains, locus YLR039C, strain RIC1, hits give low values 0.574 | S. cerevisiae deletion strains, locus YLR262C, strain YPT6 (second series), hits give low values 0.792 | S. cerevisiae deletion strains, locus YLR262C, strain YPT6, hits give low values 0.565 | S. cerevisiae deletion strains, locus YLR268W, strain sec22, hits give low values 0.838 | S. cerevisiae deletion strains, locus YLR330W, strain CHS5, hits give low values 0.902 | S. cerevisiae deletion strains, locus YLR342W, strain FKS1, hits give low values 0.875 | S. cerevisiae deletion strains, locus YLR371W, strain rom2, hits give low values 0.852 | S. cerevisiae deletion strains, locus YLR418C, strain cdc73, hits give low values 0.645 | S. cerevisiae deletion strains, locus YML124C, strain tub3, hits give low values 0.92 | S. cerevisiae deletion strains, locus YNL071W, strain lat1, hits give low values 0.841 | S. cerevisiae deletion strains, locus YNL233W, strain BNI4, hits give low values 0.843 | S. cerevisiae deletion strains, locus YNL271C, strain bni1, hits give low values 0.908 | S. cerevisiae deletion strains, locus YNL307C, strain MCK1, hits give low values 0.759 | S. cerevisiae deletion strains, locus YOL147C, strain pex11, hits give low values 0.899 | S. cerevisiae deletion strains, locus YOR144C, strain elg1, hits give low values 0.914 | S. cerevisiae deletion strains, locus YOR184W, strain ser1, hits give low values 0.59 | S. cerevisiae deletion strains, locus YPL055C, strain LGE1, hits give low values 0.75 | S. cerevisiae deletion strains, locus YPR119W, strain clb2, hits give low values 0.915 | S. cerevisiae deletion strains, locus YPR141C, strain kar3, hits give low values 0.895 | S. cerevisiae deletion strains, locus YPR163C, strain tif3, hits give low values 0.877 | S. cerevisiae deletion strains, strain wtn01, hits give low values 0.887
inactive: S. cerevisiae deletion strains, locus YJR066W, strain TOR1, hits give low values 0.956 | S. cerevisiae deletion strains, locus YKL009W, strain mrt4, hits give low values 0.954 | S. cerevisiae deletion strains, locus YKL160W, strain elf1, hits give low values 0.925 | S. cerevisiae deletion strains, locus YKR026C, strain gcn3, hits give low values 0.948 | S. cerevisiae deletion strains, locus YKR091W, strain srl3, hits give low values 0.964 | S. cerevisiae deletion strains, locus YLL001W, strain dnm1, hits give low values 0.921 | S. cerevisiae deletion strains, locus YLL026W, hits give low values 0.94 | S. cerevisiae deletion strains, locus YLL041C, strain sdh2, hits give low values 0.961 | S. cerevisiae deletion strains, locus YLR058C, strain SHM2, hits give low values 0.898 | S. cerevisiae deletion strains, locus YLR102C, strain apc9, hits give low values 0.949 | S. cerevisiae deletion strains, locus YLR113W, strain HOG1, hits give low values 0.95 | S. cerevisiae deletion strains, locus YLR221C, strain rsa3, hits give low values 0.957 | S. cerevisiae deletion strains, locus YLR258W, strain gsy2, hits give low values 0.955 | S. cerevisiae deletion strains, locus YLR320W, strain mms22, hits give low values 0.914 | S. cerevisiae deletion strains, locus YLR342W, strain FKS1 (second series), hits give low values 0.926 | S. cerevisiae deletion strains, locus YLR357W, strain rsc2, hits give low values 0.944 | S. cerevisiae deletion strains, locus YLR370C, strain arc18, hits give low values 0.975 | S. cerevisiae deletion strains, locus YLR384C, strain iki3, hits give low values 0.958 | S. cerevisiae deletion strains, locus YML016C, strain PPZ1, hits give low values 0.935 | S. cerevisiae deletion strains, locus YML032C, strain rad52, hits give low values 0.928 | S. cerevisiae deletion strains, locus YML120C, strain ndi1, hits give low values 0.924 | S. cerevisiae deletion strains, locus YMR058W, strain fet3, hits give low values 0.938 | S. cerevisiae deletion strains, locus YMR078C, strain ctf18, hits give low values 0.923 | S. cerevisiae deletion strains, locus YMR125W, strain sto1, hits give low values 0.94 | S. cerevisiae deletion strains, locus YMR129W, hits give low values 0.959 | S. cerevisiae deletion strains, locus YMR205C, strain PFK2, hits give low values 0.92 | S. cerevisiae deletion strains, locus YMR223W, strain ubp8, hits give low values 0.953 | S. cerevisiae deletion strains, locus YMR231W, strain pep5, hits give low values 0.965 | S. cerevisiae deletion strains, locus YMR263W, strain SAP30, hits give low values 0.926 | S. cerevisiae deletion strains, locus YMR307W, strain GAS1, hits give low values 0.73 | S. cerevisiae deletion strains, locus YNL067W, strain RPL9B, hits give low values 0.927 | S. cerevisiae deletion strains, locus YNL183C, strain NPR1, hits give low values 0.95 | S. cerevisiae deletion strains, locus YNL209W, strain ssb2, hits give low values 0.991 | S. cerevisiae deletion strains, locus YNL248C, strain rpa49, hits give low values 0.982 | S. cerevisiae deletion strains, locus YNL250W, strain rad50, hits give low values 0.928 | S. cerevisiae deletion strains, locus YNL298W, strain CLA4, hits give low values 0.953 | S. cerevisiae deletion strains, locus YNL322C, strain KRE1 (second series), hits give low values 0.945 | S. cerevisiae deletion strains, locus YNR049C, strain mso1, hits give low values 0.961 | S. cerevisiae deletion strains, locus YNR052C, strain pop2, hits give low values 0.956 | S. cerevisiae deletion strains, locus YOL012C, strain htz1 0.535 | S. cerevisiae deletion strains, locus YOR001W, strain rrp6, hits give low values 0.972 | S. cerevisiae deletion strains, locus YOR061W, strain CKA2, hits give low values 0.904 | S. cerevisiae deletion strains, locus YOR069W, strain VPS5, hits give low values 0.955 | S. cerevisiae deletion strains, locus YOR070C, strain gyp1, hits give low values 0.975 | S. cerevisiae deletion strains, locus YOR080W, strain dia2, hits give low values 0.957 | S. cerevisiae deletion strains, locus YOR083W, strain WHI5, hits give low values 0.941 | S. cerevisiae deletion strains, locus YOR106W, strain vam3, hits give low values 0.963 | S. cerevisiae deletion strains, locus YOR136W, strain idh2, hits give low values 0.922 | S. cerevisiae deletion strains, locus YOR231W, strain MKK1, hits give low values 0.988 | S. cerevisiae deletion strains, locus YOR265W, strain rbl2, hits give low values 0.966 | S. cerevisiae deletion strains, locus YOR270C, strain vph1, hits give low values 0.824 | S. cerevisiae deletion strains, locus YOR290C, strain snf2, hits give low values 1 | S. cerevisiae deletion strains, locus YOR316C, strain cot1, hits give low values 0.925 | S. cerevisiae deletion strains, locus YPL051W, strain arl3, hits give low values 0.945 | S. cerevisiae deletion strains, locus YPL078C, strain atp4, hits give low values 0.902 | S. cerevisiae deletion strains, locus YPL106C, strain sse1, hits give low values 0.984 | S. cerevisiae deletion strains, locus YPL240C, strain hsp82, hits give low values 0.967 | S. cerevisiae deletion strains, locus YPL241C, strain CIN2, hits give low values 0.931 | S. cerevisiae deletion strains, locus YPL256C, strain CLN2, hits give low values 0.975 | S. cerevisiae deletion strains, locus YPR167C, strain met16, hits give low values 0.926 | S. cerevisiae strains, strain wild type, hits give low values 0.911

From PubChem BioAssay AID1159580 (chemical genetic matrix, 2015)
